# Laboratory results published in paper PMC12751014, “Non-Catalytic Inhibitors of the p38/MK2 Interface: Repurposing Approved Drugs to Target Neuroinflammation in Alzheimer’s Disease” (Journal of Medicinal Chemistry, 2025).
# Among all 1,900 compounds or so, about 50 (3%) showed an effect of 50% or more. The list comes from a sample in which strong results are over-represented; it also holds similar structures and randomly drawn compounds.
# Target: p38/MK2 protein–protein interaction (VF-p38α / GST-MK2) (Homo sapiens, UniProt Q16539)
# Test: primary screen, percent of control activity; higher = less effect of the substance
# Design: species or system HEK293T cell lysate transfected with VF-p38α and GST-MK2; unclear (methods say 'quintuplet replicates')
# Experimental: The TR-FRET assay was conducted in a 1536-well plate (Corning, catalog no. 3724) with HEK293T cell lysate transfected with VF-p38α and GST-MK2. Cell-lysate concentration was optimized with a titration experiment. Anti-Flag-Tb and anti-GST-d2 antibodies (Revvity, catalog no. 61FGBTLB) were used to couple p38α and MK2, respectively. A multiple-drop Combi dispenser (Thermo Scientific) combined reaction mixtures in quintuplet replicates. The TR-FRET signals were measured using a BMG Labtech PHERAstar FSX plate reader and normalized to the percent of DMSO control.
# Sequence of p38/MK2 protein–protein interaction (VF-p38α / GST-MK2) (Q16539 2-360 limits assumed): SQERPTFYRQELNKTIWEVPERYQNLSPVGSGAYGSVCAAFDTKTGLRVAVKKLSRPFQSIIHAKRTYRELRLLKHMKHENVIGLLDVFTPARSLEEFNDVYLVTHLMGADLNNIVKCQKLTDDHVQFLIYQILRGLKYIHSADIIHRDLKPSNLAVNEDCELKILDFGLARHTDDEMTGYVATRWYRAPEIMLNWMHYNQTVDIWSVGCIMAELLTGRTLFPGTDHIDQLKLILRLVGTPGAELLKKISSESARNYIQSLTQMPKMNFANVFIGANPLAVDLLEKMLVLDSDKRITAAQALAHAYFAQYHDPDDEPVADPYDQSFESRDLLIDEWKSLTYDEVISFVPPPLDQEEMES
row,SMILES,Pct of control
1,O=C1Nc2ccc(I)cc2C1=Cc1cc(Br)c(O)c(Br)c1,43.6%
2,COc1ccccc1N1CCN(CCN(C(=O)C2CCCCC2)c2ccccn2)CC1.O=C(O)C=CC(=O)O,97.5%
3,COc1ccc(S(=O)(=O)N(C(C)=O)c2ccccc2C=Cc2cc[n+]([O-])cc2)cc1,89.4%
4,Cc1cc(C(C#N)c2ccc(Cl)cc2)c(Cl)cc1NC(=O)c1cc(I)cc(I)c1[O-].[Na+] (stereo not drawn),46.2%
5,COc1ccc(COc2cc3oc(=O)c4cc(C(C)O)ccc4c3cc2OC)cc1 (stereo not drawn),78.7%
6,O=C(O)c1ccc(N2C(=O)C(=Cc3ccc(-c4ccc([N+](=O)[O-])cc4)o3)C=C2c2ccccc2)cc1,24.8%
7,S=c1nc[nH]c2nc[nH]c12,126%
8,CN1CCC(OC(c2ccccc2)c2ccccc2)CC1.Cl,89.1%
9,CC(=O)OC1(C(C)=O)CCC2C3CC(C)C4=CC(=O)CCC4(C)C3CCC21C (stereo not drawn),87%
10,CCCCCC=CCC=CCCCCCCCC(=O)OC(COC(=O)CCCCCCCCCCCCCCC)COP(=O)([O-])OCC[N+](C)(C)C (stereo not drawn),95.3%
11,CC(C)NC[C@H](O)COc1ccc(CCOCC2CC2)cc1.Cl [S4085],94.4%
12,COc1cc2nc(N(C)CCCNC(=O)C3CCCO3)nc(N)c2cc1OC.Cl (stereo not drawn),17.9%
13,O=S(=O)(CC1CS1)c1ccc(Oc2ccccc2)cc1 (stereo not drawn),95%
14,NS(=O)(=O)C#Cc1ccccc1,97.5%
15,CCn1nc(C(=O)O)c(=O)c2cc3c(cc21)OCO3,86.4%
16,CCCCCCNC(=O)n1cc(F)c(=O)[nH]c1=O,110%
17,COC(=O)Nc1nc2ccc(Sc3ccccc3)cc2[nH]1,96.8%
18,Cl.Cl.O=C1c2c(O)ccc(O)c2C(=O)c2c(NCCNCCO)ccc(NCCNCCO)c21,92%
19,CC(=O)O.Cc1cc2c(C(C)C)c(O)c(O)c(C=O)c2c(O)c1-c1c(C)cc2c(C(C)C)c(O)c(O)c(C=O)c2c1O [S2303],26.8%
20,COc1ccc2cccc(CCNC(C)=O)c2c1,90.6%
21,CC(C)(C)NC[C@H](O)COc1nsnc1N1CCOCC1.O=C(O)C=CC(=O)O,94.2%
22,O=C(/C=C/C=C/c1ccc2c(c1)OCO2)N1CCCCC1,82.5%
23,Cc1cc2c(C(=O)NC[C@H](C)c3ccccc3)c(O)c(O)cc2c(O)c1-c1c(C)cc2c(C(=O)NC[C@H](C)c3ccccc3)c(O)c(O)cc2c1O,36.8%
24,COc1cc(OC)c(OC)cc1C=O,91.5%
25,CCOC(=O)C1=C(COCCN)NC(C)=C(C(=O)OC)C1c1ccccc1Cl.O=S(=O)(O)c1ccccc1 (stereo not drawn),91.6%

row,SMILES,Pct of control
1,CN(C)CCOC(C)(c1ccccc1)c1ccccn1.O=C(O)CCC(=O)O (stereo not drawn),101%
2,CCCNC(C)C(=O)Nc1c(C)csc1C(=O)OC.Cl (stereo not drawn),99.8%
3,CC(=O)Nc1cccc(-n2c(=O)n(C3CC3)c(=O)c3c(Nc4ccc(I)cc4F)n(C)c(=O)c(C)c32)c1,93.7%
4,O=C(CCCCCCC(=O)Nc1ccc([C@H]2O[C@@H](CSc3nc(-c4ccccc4)c(-c4ccccc4)o3)C[C@@H](c3ccc(CO)cc3)O2)cc1)NO,20.4%
5,CC1=NN(c2ccc(C(=O)O)cc2)C(=O)C1=Cc1ccc(-c2cc(C)c(C)cc2[N+](=O)[O-])o1,18%
6,CNC(=O)c1cc(Oc2ccc(NC(=O)Nc3ccc(Cl)c(C(F)(F)F)c3)cc2)ccn1.Cc1ccc(S(=O)(=O)O)cc1,69.1%
7,C[C@@H]1[C@H](O)[C@@H](C)/C=C/C=C/C=C/C=C/C=C/C=C/C=C/[C@H](O[C@@H]2O[C@H](C)[C@@H](O)[C@H](N)[C@@H]2O)C[C@@H]2O[C@](O)(C[C@@H](O)C[C@@H](O)[C@H](O)CC[C@@H](O)C[C@@H](O)CC(=O)O[C@H]1C)C[C@H](O)[C@H]2C(=O)O,48.7%
8,O=C(NNc1ccccc1)c1ccncc1,97.3%
9,Cc1cc(=O)[nH]c(=S)[nH]1,101%
10,CS(=O)(=O)c1ccc(-c2cnc(N)c(C(=O)Nc3ccccc3)n2)cc1,101%
11,O=C1c2c(O)cc(O)cc2O[C@H](c2cc(O)c(O)c(O)c2)[C@H]1O,71.3%
12,CCCCCCCCCCCCCCCC(=O)OCC(O)C1OC(=O)C(O)=C1O (stereo not drawn),33.2%
13,O=C(O)CCC1CCC(c2cc(F)ccc2F)(S(=O)(=O)c2ccc(Cl)cc2)CC1 (stereo not drawn),85.6%
14,C=C1C(=O)[C@]23[C@H](O)[C@H]1CC[C@H]2[C@@]12CO[C@]3(O)[C@@H](O)[C@@H]1C(C)(C)CC[C@@H]2O,42.8%
15,OCc1c[nH]c2ccccc12,76.2%
16,CC12CC3CC(C)(C1)CC(N)(C3)C2.Cl,94.2%
17,Cn1cc(-c2ccc3ncc(Cc4ccc5ncccc5c4)n3n2)cn1,93.2%
18,CC(C)(C)c1cc(C(C)(C)C)c(NC(=O)c2c[nH]c3ccccc3c2=O)cc1O,111%
19,CN(C)C1C(=O)C(C(N)=O)=C(O)C2(O)C(=O)C3=C(O)c4c(O)cccc4C(C)(O)C3C(O)C12 (stereo not drawn),90.8%
20,COc1ccccc1S(=O)(=O)Nc1ccc2c(c1)CN(C)C(=O)N2,117%
21,CC(=O)O.Cc1cc2c(C(C)C)c(O)c(O)c(C=O)c2c(O)c1-c1c(C)cc2c(C(C)C)c(O)c(O)c(C=O)c2c1O [S2812],29.9%
22,O=C1CC(=O)c2c(Cl)c(Cl)c(Cl)c(Cl)c21,32.6%
23,COc1ccc(C2C(=O)c3ccccc3C2=O)cc1,93.2%
24,CCOC(=O)[C@H](CCc1ccccc1)N[C@H]1CS[C@H](c2cccs2)CN(CC(=O)O)C1=O.Cl,77.1%
25,Cl.c1ccc2c(CC3=NCCN3)cccc2c1,94.8%

row,SMILES,Pct of control
1,Cc1cc(-c2ncc(CC(=O)Nc3ccc(-c4cnccn4)cn3)cc2C)ccn1,98%
2,CCCCCCCCCCCC1=C(O)C(=O)C=C(O)C1=O,42%
3,NC(=O)N/N=C/c1ccc([N+](=O)[O-])o1,106%
4,CCn1cc(C(=O)O)c(=O)c2ccc(C)nc21,103%
5,CCOc1ccc(NC(C)=O)cc1,97.7%
6,CN(C)CCc1ccc(O)cc1,89.6%
7,CCCC1OC2CC3C4CCC5=CC(=O)C=CC5(C)C4C(O)CC3(C)C2(C(=O)CO)O1 (stereo not drawn),101%
8,COc1cccc2c1C(=O)c1c(O)c3c(c(O)c1C2=O)CC(O)(C(=O)CO)CC3OC1CC(N)C(OC2CCCCO2)C(C)O1 (stereo not drawn),56.6%
9,COC(=O)Nc1nc2ccc(C(=O)c3cccs3)cc2[nH]1,97.5%
10,O=C1C(Cl)=C(N2CCOCC2)C(=O)N1c1ccc(Cl)c(Cl)c1,35.9%
11,COC(=O)C1=CO[C@@H](O[C@@H]2O[C@H](CO)[C@@H](O)[C@H](O)[C@H]2O)[C@@H]2C(CO)=CC[C@H]12,90.4%
12,O=C(NCCCNc1nc(Nc2cccc(NC(=O)N3CCCC3)c2)ncc1I)c1cccs1,105%
13,COc1ccc(-c2nc3ccc(C4=NNC(=O)CC4C)cc3[nH]2)cc1 (stereo not drawn),74.1%
14,CC(C)CCN1c2nc(Nc3cc(F)c(O)c(F)c3)ncc2N(C)C(=O)C1C (stereo not drawn),86.7%
15,COc1ccc2nc([S@@+]([O-])Cc3ncc(C)c(OC)c3C)[nH]c2c1,89.4%
16,CC1(COc2ccc3c(c2)ncn3-c2ccc3cccc(N4CCC(N)CC4)c3n2)COC1,47.3%
17,CCC(C)n1ncn(-c2ccc(N3CCN(c4ccc(OCC5COC(Cn6cncn6)(c6ccc(Cl)cc6Cl)O5)cc4)CC3)cc2)c1=O (stereo not drawn),88.6%
18,c1ccc(CNc2nc(NCc3ccccc3)c3ccccc3n2)cc1,74.5%
19,Cc1ccc(C(=O)N(CCCN)C(c2nc3cc(Cl)ccc3c(=O)n2Cc2ccccc2)C(C)C)cc1 (stereo not drawn),97.1%
20,CCC1OC(=O)C(C)C(OC2CC(C)(OC)C(O)C(C)O2)C(C)C(OC2OC(C)CC(N(C)C)C2O)C(C)(O)CC(C)C(=NOCOCCOC)C(C)C(O)C1(C)O (stereo not drawn),103%
21,CCOC(=O)c1ccc(C#Cc2ccc3c(c2)C(C)(C)CCS3)nc1,106%
22,C=C1c2cccc(O)c2C(O)=C2C(=O)C3(O)C(O)=C(C(N)=O)C(=O)C(N(C)C)C3C(O)C12.Cl (stereo not drawn),52.5%
23,CN(C)CC(c1ccc(O)cc1)C1(O)CCCCC1 (stereo not drawn),98.6%
24,Cc1ccc(Nc2nccc(N(C)c3ccc4c(C)n(C)nc4c3)n2)cc1S(N)(=O)=O,84.3%
25,CCCC(NC(=O)C(C#N)=Cc1cccc(Br)n1)c1ccccc1 (stereo not drawn),20.3%
